Results filed as inconclusive are left out. The source made the active and inactive calls. Calls follow the shape of the dose curve; as a rule, active = well fitted curve in the direction sought with a large enough effect; inconclusive = small, poorly fitted or top-dose-only effect, or another doubt; inactive = no such curve, though single readings can be large; an effect the other way counts as inactive or inconclusive.
Columns and labels:
[1] = qHTS for inhibitors of adenylyl cyclases using a fission yeast platform: a pilot screen against the NCATS LOPAC library (AID 1347410);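 also: plate controls were DMSO vehicle for no effect and DPI positive control for full effect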
How it was run: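 Inhibition of GNAS-stimulated AC9 activity in S. pombe was inferred from derepression of a PKA-repressed fbp1-GFP reporter, measured as cytometric fluorescence after 18 h at 30C with compounds at up to 57 µM.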

[2] = biological target: Protein phosphatase 1D (Homo sapiens) (UniProt O15297); assay: RapidFire Mass Spectrometry qHTS Assay for Modulators of WT P53-Induced Phosphatase 1 (WIP1) (AID 1347424);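 also: amount of dephosphorylated VEPPL-S-QETFS peptide product formed by WIP1; series mostly up to about 63 µM; plate controls were DMSO wells for no effect and GSK830371 inhibitor control at 10 µM for full effect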
Chain of Protein phosphatase 1D (Homo sapiens) (O15297 whole entry, looked up): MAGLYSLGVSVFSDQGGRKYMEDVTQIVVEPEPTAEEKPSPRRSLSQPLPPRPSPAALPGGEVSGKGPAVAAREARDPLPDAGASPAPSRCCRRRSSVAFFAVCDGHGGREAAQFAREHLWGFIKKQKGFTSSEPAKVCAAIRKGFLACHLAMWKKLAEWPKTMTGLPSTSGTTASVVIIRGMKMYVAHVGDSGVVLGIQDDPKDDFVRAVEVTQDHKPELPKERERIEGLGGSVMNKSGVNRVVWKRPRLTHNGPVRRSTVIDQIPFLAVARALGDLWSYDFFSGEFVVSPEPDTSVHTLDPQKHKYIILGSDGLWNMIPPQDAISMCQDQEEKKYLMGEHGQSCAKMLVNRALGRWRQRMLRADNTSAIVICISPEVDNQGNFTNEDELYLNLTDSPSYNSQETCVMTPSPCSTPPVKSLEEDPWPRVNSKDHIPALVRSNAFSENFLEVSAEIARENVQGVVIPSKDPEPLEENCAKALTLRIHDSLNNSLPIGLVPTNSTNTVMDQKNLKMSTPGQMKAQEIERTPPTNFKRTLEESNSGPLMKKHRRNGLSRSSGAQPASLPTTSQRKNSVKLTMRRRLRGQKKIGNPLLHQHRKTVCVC
How it was run: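 Mass-spectrometric measurement of dephosphorylated peptide after a 5 min room-temperature reaction of 10 nM WIP1 with 2 uM phosphopeptide, following 1 h compound preincubation in 30 mM MgCl2 buffer.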

[3] = biological target: Protein phosphatase 1D (Homo sapiens) (UniProt O15297); assay: Rhodamine-PBP qHTS Assay for Modulators of WT P53-Induced Phosphatase 1 (WIP1) (AID 1347425); also: % of control where 0% means no effect
How it was run: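 Read-out: Rhodamine-PBP fluorescence (ex 525/em 598 nm) for released Pi, read each minute for 11 min after adding 10 uM VEPPL-pS-QETFS; signal taken as f1 minus pre-substrate f0. Enzyme 5 nM WIP1 with 1 hr room-temperature compound preincubation.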

[4] = Validation qHTS assay for inhibitors of Activation Induced Cytidine Deaminase (AID): UDG Counterscreen signal (AID 1347427); also: potency is read from the fitted curve at half-maximal effect
How it was run: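 Fluorescence at 560 nm excitation, 665 nm emission reports UDG signal after 250 mM NaOH (2x) addition and 30 min. Enzymes (AID 1 uM, UDG 2 U/mL, at 4/3x) preincubated 10 min with compound, then 4 h with 4x 250 nM DJC20/DJC23 substrate at room temperature.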

[5] = biological target: Single-stranded DNA cytosine deaminase (Homo sapiens) (UniProt Q9GZX7); assay: Validation qHTS assay for inhibitors of Activation Induced Cytidine Deaminase (AID): AID signal (AID 1347429); also: potency is read from the fitted curve at half-maximal effect; as to activity change, negative = inhibition: % is scaled to controls: 0 for no effect and ±100 for the full control effect
Chain of Single-stranded DNA cytosine deaminase (Homo sapiens) (Q9GZX7 whole entry, looked up): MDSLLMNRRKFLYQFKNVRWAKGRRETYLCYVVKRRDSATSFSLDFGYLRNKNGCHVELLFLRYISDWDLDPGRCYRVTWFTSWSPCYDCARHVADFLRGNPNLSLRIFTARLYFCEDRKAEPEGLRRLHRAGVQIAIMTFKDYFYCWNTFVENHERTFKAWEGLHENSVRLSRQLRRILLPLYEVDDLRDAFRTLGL
How it was run: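 Compounds (up to 114 uM final) are tested against AID plus UDG using DJC20/DJC23 FRET substrate. Reactions incubate 4 hr at room temperature, receive NaOH for 30 min, and are read at Ex 540/Em 590 nm.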

[6] = qHTS to identify inhibitors of the type 1 interferon - major histocompatibility complex class I in skeletal muscle: primary screen against the NCATS Mechanism Interrogation Plate v5.0 (MIPE) Libary (AID 1347411);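 also: plate controls were vehicle for no effect and reference inhibitor for full effect; nearly all actives have a fitted effect of over 65% in size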
How it was run: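 IFN-beta-driven (4 ng/ml) HLA-B-HiBit expression in CRISPR-tagged C25cl48 myoblasts; compounds 11-pt, 1:3, max 46 uM, 24 hr exposure; lytic NanoLuc complementation luminescence.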

[7] = Primary qHTS for inhibitors of La Crosse Virus (LACV) - induced cell death in SH-SY5Y cells (AID 1508616);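 also: top concentration of the series differs between compounds; 0% = infected DMSO wells and 100% = uninfected DMSO wells; higher means more rescue of cells from virus-induced death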
How it was run: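 Screening measures cell viability in LACV-infected SH-SY5Y cultures. Compound was added before virus (0.01 MOI), and ATP was detected by luminescence 6 days later.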

[8] = biological target: Calcium and integrin-binding protein 1 (Homo sapiens) (UniProt Q99828); assay: Primary qHTS for Identification of Calcium Integrin Binding Protein 1 (CIB1) Competitor (AID 1508620);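 also: GST tagged CIB1 binding a fluorescein labelled alphaIIb integrin peptide tracer; top concentration of the series differs between compounds; % is scaled to controls: 0 for no effect and ±100 for the full control effect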
Chain of Calcium and integrin-binding protein 1 (Homo sapiens) (Q99828 whole entry, looked up): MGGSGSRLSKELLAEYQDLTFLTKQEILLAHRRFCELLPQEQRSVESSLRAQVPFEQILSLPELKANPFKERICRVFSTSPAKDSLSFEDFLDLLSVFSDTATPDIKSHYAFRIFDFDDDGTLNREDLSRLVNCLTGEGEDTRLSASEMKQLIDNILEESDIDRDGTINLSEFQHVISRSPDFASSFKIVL
How it was run: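 Fluorescence polarization competition: CIB1-GST (1 uM final) preincubated with compound 15 min at room temperature, then FITC-labeled alphaIIb peptide (100 nM final) added for another 15 min. Polarization read at Ex 480/Em 540.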

[9] = biological target: Calcium and integrin-binding protein 1 (Homo sapiens) (UniProt Q99828); assay: Validation qHTS for Identification of Calcium Integrin Binding protein 1 (CIB1) Competitor (AID 1508618); also: % is scaled to controls: 0 for no effect and ±100 for the full control effect
How it was run: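 CIB1-GST (1 uM final) in 5 mM HEPES pH 7.4, 125 mM NaCl, 5 mM CaCl2, 0.01% Tween20 was preincubated 15 min at room temperature with compound (up to 114 uM), then FITC-alphaIIb peptide (100 nM) added for 15 min; fluorescence polarization read.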

[10] = biological target: Calcium and integrin-binding protein 1 (Homo sapiens) (UniProt Q99828); assay: Confirmatory qHTS for Identification of Calcium Integrin Binding Protein 1 (CIB1) Competitor (AID 1508617); also: potency is read from the fitted curve at half-maximal effect; nearly all actives have a fitted effect of over 65% in size
How it was run: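 Fluorescence polarization competition: CIB1-GST (1 uM final) in 5 mM HEPES pH 7.4, 125 mM NaCl, 5 mM CaCl2, 0.01% Tween20 preincubated 15 min RT with compound (up to 114 uM), then FITC-alphaIIb peptide (100 nM) added, 15 min RT.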

CN(C)CC[C@@H](c1ccc(Cl)cc1)c1ccccn1
inactive: outcome [1] | outcome [2] | outcome [3] | Potency [4] | Potency [5]

Nc1ncnc2c1ncn2[C@@H]1O[C@H](CO)[C@@H](O)[C@H]1O
inactive: outcome [1] | Potency [6] | outcome [2] | outcome [3] | Potency [4] | Potency [5] | outcome [7] | outcome [8]

O=C1N=C(O)CN1/N=C/c1ccc(-c2ccc([N+](=O)[O-])cc2)o1
inactive: outcome [1] | outcome [2] | outcome [3] | Potency [4] | Potency [5]

CC(CN1c2ccccc2Sc2ccccc21)N(C)C (stereo not given)
inactive: outcome [1] | outcome [2] | outcome [3] | Potency [4] | Potency [5] | outcome [7]

CN(C)CCCN1c2ccccc2Sc2ccc(Cl)cc21
inactive: outcome [1] | outcome [2] | outcome [3] | Potency [4] | Potency [5] | outcome [7] | outcome [8]

CC(C(O)c1ccc(O)cc1)N1CCC(Cc2ccccc2)CC1 (stereo not given)
inactive: outcome [1] | outcome [2] | outcome [3] | Potency [4] | Potency [5] | outcome [7]

CCN(CC)CCNC(=O)c1c(C)[nH]c(/C=C2\C(=O)Nc3ccc(F)cc32)c1C
inactive: outcome [1] | outcome [2]

CC(=O)c1ccc2c(c1)N(CCCN(C)C)c1ccccc1S2
inactive: outcome [1] | outcome [2] | outcome [3] | outcome [8]

CNC(=O)Oc1ccc2c(c1)[C@]1(C)CCN(C)[C@@H]1N2C
inactive: outcome [1] | outcome [3] | Potency [4] | Potency [5] | outcome [7] | outcome [8]

O=C(O)[C@H](O)c1ccccc1
inactive: outcome [2] | outcome [3]

CC(C)NC[C@H](O)c1ccc(O)c(O)c1
inactive: outcome [1] | Potency [4] | Potency [5] | outcome [7] | outcome [9]

CN(C)CCCN1c2ccccc2CCc2ccccc21
inactive: outcome [1] | outcome [3]

NC(=O)c1ncn([C@@H]2O[C@H](CO)[C@@H](O)[C@H]2O)c1N
inactive: Potency [6] | outcome [2] | outcome [3] | outcome [7] | outcome [8]

COc1ccc2[nH]c(S(=O)Cc3ncc(C)c(OC)c3C)nc2n1 (stereo not given)
inactive: Potency [6] | outcome [2] | outcome [3] | outcome [7]

COC(=O)C1=C(C)NC(C)=C(C(=O)OC)C1c1ccccc1[N+](=O)[O-]
inactive: outcome [1] | outcome [3] | Potency [4] | Potency [5] | outcome [7] | outcome [8]

Nc1cc(=O)[nH]c(N)n1
inactive: outcome [1] | outcome [3] | Potency [4] | Potency [5] | outcome [8]

NC(N)=NCCC[C@H](N)C(=O)O
inactive: outcome [1] | activity change, negative = inhibition [3] -0.0772% [at 4.81 µM] | Potency [4] | Potency [5] | outcome [7]

CN1CCC[C@@H]1Cc1c[nH]c2ccc(CCS(=O)(=O)c3ccccc3)cc12
inactive: outcome [1] | outcome [2] | outcome [3] | outcome [8]

Cc1cc(N)c2ccccc2[n+]1CCCCCCCCCC[n+]1c(C)cc(N)c2ccccc21
active: Potency [4] 89.1 µM | Potency [5] 50.1 µM
inactive: outcome [1] | outcome [7] | outcome [8]

Cc1c(O)cccc1C(=O)N[C@@H](CSc1ccccc1)[C@H](O)CN1C[C@H]2CCCC[C@H]2C[C@H]1C(=O)NC(C)(C)C
inactive: outcome [1] | outcome [2] | outcome [3] | outcome [7]

C[C@H](NC(CCc1ccccc1)C(=O)O)C(=O)N1CCC[C@H]1C(=O)O (stereo not given in full)
inactive: outcome [1] | outcome [3] | outcome [7] | outcome [8]

C=Cc1c(C)c2cc3[nH]c(cc4nc(cc5nc(cc1[nH]2)C(C)=C5CCC(=O)O)C(CCC(=O)O)=C4C)c(C)c3C=C
active: Potency [10] 25.1 µM
inactive: outcome [1] | outcome [3] | Potency [4] | Potency [5] | outcome [7]

CC1=C(CC(=O)O)c2cc(F)ccc2/C1=C\c1ccc(S(C)(=O)=O)cc1
inactive: outcome [1] | outcome [3] | Potency [4] | Potency [5] | outcome [7]

O=C(O)c1ccccn1
inactive: outcome [2] | outcome [3]

CNCC(O)c1ccc(O)c(O)c1 (stereo not given)
inactive: outcome [1] | outcome [3] | Potency [4] | Potency [5] | outcome [7]

O=C1NC(=O)[C@@]2(CCOc3ccc(F)cc32)N1
inactive: outcome [1] | outcome [2] | outcome [3] | outcome [7] | outcome [8]

CC(C)(C(=O)O)c1ccc(C(O)CCCN2CCC(C(O)(c3ccccc3)c3ccccc3)CC2)cc1 (stereo not given)
inactive: outcome [1] | outcome [2] | outcome [3] | outcome [7]

N=c1c[n+](N2CCOCC2)[n-]o1
inactive: outcome [1] | Potency [4] | Potency [5] | outcome [7]

CC(C)(C)[C@]1(O)CCN2C[C@H]3c4ccccc4CCc4cccc(c43)[C@@H]2C1
inactive: outcome [1] | Potency [4] | Potency [5] | outcome [7]

CC(C)(C)c1onc(OCP(=O)(O)O)c1CC(N)C(=O)O (stereo not given)
inactive: outcome [1] | Potency [4] | Potency [5] | outcome [7]

Oc1cn2c(n1)Nc1ccc(Cl)c(Cl)c1C2
inactive: outcome [2] | outcome [3]

CN(N=O)C(=O)N[C@@H]1[C@@H](O)[C@H](O)[C@@H](CO)O[C@@H]1O
inactive: Potency [6] | outcome [2] | outcome [3] | outcome [7]

OCCN1CCN(CCCN2c3ccccc3Sc3ccc(Cl)cc32)CC1
inactive: outcome [1] | outcome [3] | Potency [4] | Potency [5] | outcome [7]

OC[C@H]1O[C@@H](O[C@@H]2[C@@H](CO)O[C@](O)(CO)[C@H]2O)[C@H](O)[C@@H](O)[C@H]1O
inactive: Potency [6] | outcome [2] | outcome [3] | outcome [7] | outcome [8]

O=c1cc[nH]c(=O)[nH]1
inactive: outcome [2] | outcome [3]

C[C@](N)(Cc1ccc(O)cc1)C(=O)O
inactive: outcome [1] | activity change, negative = inhibition [3] -0.695% [at 4.81 µM] | Potency [4] | Potency [5] | outcome [7] | activity change, negative = inhibition [8] 5.16% [at 12.4 µM]

Cn1c(=O)c2c(ncn2CC2OCCO2)n(C)c1=O
inactive: Potency [6] | outcome [2] | outcome [3] | outcome [7] | outcome [8]

O=C(Oc1ccccc1C(=O)O)c1ccccc1O
inactive: outcome [2] | outcome [3]

— PubChem BioAssay (NCATS)
